Results from PubChem BioAssay AID1159580 (chemical genetic matrix, 2015).
In all, about 5,500 compounds went through this assay and about 2,000 (36%) were called active. Not shown: some 18% with an inconclusive outcome. Cut-off read from the data, not from the text of the source: active = normalized growth mostly below about 0.91 (no sharp cut-off); inconclusive = no clear call, values can overlap the other calls; inactive = mostly above about 0.92. This is one part of the list.

Experiment: chemical genetic growth profiling, strain panel (AID 1159580);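 note: tested at 20 µM; growth read once vehicle control cultures reached saturation at 30 °C; 1 = growth at the plate median or of vehicle wells; lower values mean less growth of the strain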
Settings: growth OD
[1] = S. cerevisiae deletion strains, locus YAL013W, strain DEP1, active compounds read low
[2] = S. cerevisiae deletion strains, locus YBR229C, strain ROT2, active compounds read low
[3] = S. cerevisiae deletion strains, locus YDL101C, strain DUN1, active compounds read low
[4] = S. cerevisiae deletion strains, locus YDR150W, strain NUM1, active compounds read low
[5] = S. cerevisiae deletion strains, locus YEL061C, strain CIN8, active compounds read low
[6] = S. cerevisiae deletion strains, locus YGR078C, strain PAC10, active compounds read low
[7] = S. cerevisiae deletion strains, locus YHR030C, strain SLT2, active compounds read low
[8] = S. cerevisiae deletion strains, locus YJR043C, strain POL32, active compounds read low
[9] = S. cerevisiae deletion strains, locus YJR075W, strain HOC1, active compounds read low
[10] = S. cerevisiae deletion strains, locus YLR039C, strain RIC1, active compounds read low
[11] = S. cerevisiae deletion strains, locus YLR262C, strain YPT6, active compounds read low
[12] = S. cerevisiae deletion strains, locus YMR263W, strain SAP30, active compounds read low
[13] = S. cerevisiae deletion strains, locus YMR307W, strain GAS1, active compounds read low
[14] = S. cerevisiae deletion strains, locus YNL128W, strain TEP1, active compounds read low
[15] = S. cerevisiae deletion strains, locus YNL153C, strain GIM3, active compounds read low
[16] = S. cerevisiae deletion strains, locus YNL322C, strain KRE1, active compounds read low
[17] = S. cerevisiae deletion strains, locus YOL006C, strain TOP1, active compounds read low
[18] = S. cerevisiae deletion strains, locus YPL055C, strain LGE1, active compounds read low
[19] = S. cerevisiae deletion strains, locus YPL241C, strain CIN2, active compounds read low
[20] = S. cerevisiae deletion strains, locus YAL040C, strain CLN3, active compounds read low
[21] = S. cerevisiae deletion strains, locus YDR363W, strain ESC2, active compounds read low
[22] = S. cerevisiae deletion strains, locus YER002W, strain NOP16, active compounds read low
[23] = S. cerevisiae deletion strains, locus YNL175C, strain NOP13, active compounds read low
[24] = S. cerevisiae deletion strains, locus YNL197C, strain WHI3, active compounds read low
[25] = S. cerevisiae deletion strains, locus YNL224C, strain SQS1, active compounds read low
[26] = S. cerevisiae deletion strains, locus YOR083W, strain WHI5 (second series), active compounds read low
[27] = S. cerevisiae deletion strains, locus YCL061C, strain MRC1 (second series), active compounds read low

Measured: normalized growth

Cc1cccc(Nc2ccncc2S(=O)(=O)NC(=O)NC(C)C)c1
inactive: [1] 1.01 | S. cerevisiae deletion strains, locus YBR021W, strain FUR4, active compounds read low 1.02 | [2] 1.01 | S. cerevisiae deletion strains, locus YCL029C, strain bik1, active compounds read low 1.02 | S. cerevisiae deletion strains, locus YDL035C, strain GPR1, active compounds read low 1.02 | S. cerevisiae deletion strains, locus YDL074C, strain BRE1, active compounds read low 1.01 | [3] 1.02 | S. cerevisiae deletion strains, locus YDL134C, strain PPH21, active compounds read low 1 | S. cerevisiae deletion strains, locus YDL185W, strain tfp1, active compounds read low 1.02 | S. cerevisiae deletion strains, locus YDL192W, strain arf1, active compounds read low 1.03 | S. cerevisiae deletion strains, locus YDR101C, strain arx1, active compounds read low 1.02 | [4] 1.02 | S. cerevisiae deletion strains, locus YDR162C, strain NBP2, active compounds read low 1.01 | S. cerevisiae deletion strains, locus YDR318W, strain mcm21, active compounds read low 1.03 | S. cerevisiae deletion strains, locus YDR388W, active compounds read low 1.02 | S. cerevisiae deletion strains, locus YDR502C, strain sam2, active compounds read low 1.02 | [5] 1.01 | S. cerevisiae deletion strains, locus YER110C, active compounds read low 1.03 | S. cerevisiae deletion strains, locus YER155C, strain BEM2, active compounds read low 0.999 | S. cerevisiae deletion strains, locus YER167W, strain BCK2, active compounds read low 1.01 | S. cerevisiae deletion strains, locus YGL078C, strain dbp3, active compounds read low 1.02 | S. cerevisiae deletion strains, locus YGL086W, strain mad1, active compounds read low 1.02 | S. cerevisiae deletion strains, locus YGL248W, strain PDE1, active compounds read low 1.01 | [6] 1.05 | S. cerevisiae deletion strains, locus YGR135W, strain pre9, active compounds read low 1.01 | S. cerevisiae deletion strains, locus YGR229C, strain SMI1, active compounds read low 1.04 | S. cerevisiae deletion strains, locus YGR252W, strain gcn5, active compounds read low 1.08 | [7] 1.01 | S. cerevisiae deletion strains, locus YHR079C, strain IRE1 (second series), active compounds read low 1.01 | S. cerevisiae deletion strains, locus YHR094C, strain hxt1, active compounds read low 1.02 | S. cerevisiae deletion strains, locus YHR129C, strain ARP1, active compounds read low 1 | S. cerevisiae deletion strains, locus YHR200W, strain rpn10, active compounds read low 1.03 | S. cerevisiae deletion strains, locus YIL066C, strain RNR3, active compounds read low 1.04 | S. cerevisiae deletion strains, locus YIL125W, strain kgd1, active compounds read low 1.01 | S. cerevisiae deletion strains, locus YIR030C, strain dcg1, active compounds read low 1.02 | S. cerevisiae deletion strains, locus YJL095W, strain BCK1, active compounds read low 1.02 | S. cerevisiae deletion strains, locus YJL134W, strain LCB3, active compounds read low 1.01 | S. cerevisiae deletion strains, locus YJL168C, strain set2, active compounds read low 1.02 | S. cerevisiae deletion strains, locus YJL187C, strain SWE1 (second series), active compounds read low 1.02 | [8] 1.04 | [9] 1.01 | S. cerevisiae deletion strains, locus YKL009W, strain mrt4, active compounds read low 1.01 | S. cerevisiae deletion strains, locus YKL068W, active compounds read low 1.01 | S. cerevisiae deletion strains, locus YKL085W, strain MDH1 (second series), active compounds read low 0.986 | S. cerevisiae deletion strains, locus YKL085W, strain MDH1, active compounds read low 0.986 | S. cerevisiae deletion strains, locus YKL190W, strain CNB1, active compounds read low 1.03 | S. cerevisiae deletion strains, locus YKR001C, strain vps1, active compounds read low 1.03 | [10] 1.04 | S. cerevisiae deletion strains, locus YLR058C, strain SHM2, active compounds read low 1.01 | S. cerevisiae deletion strains, locus YLR102C, strain apc9, active compounds read low 1.02 | [11] 1.03 | S. cerevisiae deletion strains, locus YLR268W, strain sec22, active compounds read low 1.02 | S. cerevisiae deletion strains, locus YLR330W, strain CHS5, active compounds read low 1.01 | S. cerevisiae deletion strains, locus YLR342W, strain FKS1 (second series), active compounds read low 1.06 | S. cerevisiae deletion strains, locus YLR371W, strain rom2, active compounds read low 1.03 | S. cerevisiae deletion strains, locus YLR418C, strain cdc73, active compounds read low 1.01 | S. cerevisiae deletion strains, locus YML016C, strain PPZ1, active compounds read low 1.01 | S. cerevisiae deletion strains, locus YML032C, strain rad52, active compounds read low 1.03 | S. cerevisiae deletion strains, locus YML124C, strain tub3, active compounds read low 1.02 | S. cerevisiae deletion strains, locus YMR078C, strain ctf18, active compounds read low 1.03 | S. cerevisiae deletion strains, locus YMR223W, strain ubp8, active compounds read low 1.03 | [12] 1.02 | [13] 1.05 | S. cerevisiae deletion strains, locus YNL067W, strain RPL9B, active compounds read low 1.01 | [14] 1.02 | [15] 1 | S. cerevisiae deletion strains, locus YNL233W, strain BNI4, active compounds read low 1 | S. cerevisiae deletion strains, locus YNL250W, strain rad50, active compounds read low 1.02 | S. cerevisiae deletion strains, locus YNL271C, strain bni1, active compounds read low 1.02 | S. cerevisiae deletion strains, locus YNL298W, strain CLA4, active compounds read low 1.02 | S. cerevisiae deletion strains, locus YNL307C, strain MCK1, active compounds read low 1.03 | [16] 1.02 | S. cerevisiae deletion strains, locus YNR052C, strain pop2, active compounds read low 1.03 | [17] 1 | S. cerevisiae deletion strains, locus YOL012C, strain htz1 0.913 | S. cerevisiae deletion strains, locus YOL147C, strain pex11, active compounds read low 1.02 | S. cerevisiae deletion strains, locus YOR061W, strain CKA2, active compounds read low 1.01 | S. cerevisiae deletion strains, locus YOR069W, strain VPS5, active compounds read low 1 | S. cerevisiae deletion strains, locus YOR136W, strain idh2, active compounds read low 1.03 | S. cerevisiae deletion strains, locus YOR144C, strain elg1, active compounds read low 1.03 | S. cerevisiae deletion strains, locus YOR184W, strain ser1, active compounds read low 1.03 | S. cerevisiae deletion strains, locus YOR316C, strain cot1, active compounds read low 1.02 | [18] 1.04 | [19] 1.03 | S. cerevisiae deletion strains, locus YPR119W, strain clb2, active compounds read low 1.02 | S. cerevisiae deletion strains, locus YPR141C, strain kar3, active compounds read low 1.02 | S. cerevisiae deletion strains, locus YPR163C, strain tif3, active compounds read low 1.03 | S. cerevisiae deletion strains, locus YPR167C, strain met16, active compounds read low 1.01 | S. cerevisiae deletion strains, strain wtn01, active compounds read low 1 | S. cerevisiae strains, strain wild type, active compounds read low 1.04

CC(=O)OCC1=C(C(=O)O)N2C(=O)C(NC(=O)Cc3cccs3)C2SC1 (centres undefined)
inactive: [1] 1.01 | [20] 0.993 | [21] 1 | [22] 1.03 | [9] 0.995 | [15] 1.03 | [23] 1.01 | [24] 1.05 | [25] 1.03 | [26] 1.05

OC1(c2ccc(Cl)cc2)CSc2nc3cc(C(F)(F)F)ccc3n21 (centres undefined)
inactive: [1] 1.03 | [2] 1 | [3] 0.995 | [4] 1.01 | [5] 1.02 | [6] 1 | [7] 1.02 | S. cerevisiae deletion strains, locus YHR087W, strain rtc3, active compounds read low 1.03 | [8] 1.01 | [9] 1 | [10] 1.09 | S. cerevisiae deletion strains, locus YLR058C, strain SHM2 (second series), active compounds read low 1.02 | S. cerevisiae deletion strains, locus YLR085C, strain ARP6, active compounds read low 1.11 | [11] 1.12 | S. cerevisiae deletion strains, locus YML094W, strain GIM5, active compounds read low 1.07 | S. cerevisiae deletion strains, locus YMR219W, strain ESC1, active compounds read low 1.01 | [12] 1.02 | [15] 0.991 | S. cerevisiae deletion strains, locus YNL298W, strain CLA4 (second series), active compounds read low 1.1 | [16] 1.02 | S. cerevisiae deletion strains, locus YNR030W, strain Alg12, active compounds read low 1.09 | [17] 1.08 | [18] 0.998 | [19] 1.04 | S. cerevisiae deletion strains, locus YPR135W, strain CTF4, active compounds read low 1.02

CN1CCN(c2nc3cc(C(F)(F)F)ccc3n3cccc23)CC1
active: [13] 0.867
inactive: [20] 1 | [27] 0.985 | [21] 0.908 | [22] 1.01 | [6] 1.01 | [9] 0.971 | [12] 1 | [14] 1.05 | [15] 0.88 | [24] 1.06 | [25] 1.03 | [16] 0.972 | [26] 0.919

CN1CCN(c2ccc3ccccc3n2)CC1
inactive: [20] 1.04 | [27] 0.996 | [4] 1 | [21] 0.982 | [22] 1 | [6] 1.01 | [9] 0.982 | [13] 1 | [23] 1.02 | [24] 1 | [25] 1.01 | [16] 0.982 | [26] 1.03 | [18] 0.925 | [19] 0.993
